PubChem BioAssay (NCI)
About 83,000 compounds went through this panel and 20% of them were active in at least one assay; those are over-represented in the sample as a whole.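 Growth was measured after 48 h exposure to one concentration of compound in 96-well plates. Values under 10 count as active.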 Active and inactive are the calls of the source.

Assays:
Experiment in all cases: NCI-60 one-dose screen, 48 h (100 = growth as untreated, 0 = no growth, -100 = all killed)
[1] = system: K-562 leukemia; conditions: 10 µM unless noted
[2] = system: MALME-3M melanoma; conditions: 10 µM unless noted
[3] = system: RXF 393 renal; conditions: 10 µM unless noted
[4] = system: SF-295 CNS; conditions: 10 µM unless noted
[5] = system: M14 melanoma; conditions: 10 µM unless noted
[6] = system: SNB-75 CNS; conditions: 10 µM unless noted
[7] = system: U251 CNS; conditions: 10 µM unless noted
[8] = system: SK-MEL-2 melanoma; conditions: 10 µM unless noted
[9] = system: A498 renal; conditions: 10 µM unless noted
[10] = system: HL-60(TB) leukemia; conditions: 10 µM unless noted
[11] = system: CCRF-CEM leukemia; conditions: 10 µM unless noted
[12] = system: SR leukemia; conditions: 10 µM
[13] = system: OVCAR-8 ovarian; conditions: 10 µM unless noted
[14] = system: OVCAR-4 ovarian; conditions: 10 µM unless noted
[15] = system: SK-OV-3 ovarian; conditions: 10 µM unless noted
[16] = system: IGROV1 ovarian; conditions: 10 µM
[17] = system: BT-549 breast; conditions: 10 µM
[18] = system: SNB-19 CNS; conditions: 10 µM unless noted
[19] = system: OVCAR-5 ovarian; conditions: 10 µM unless noted
[20] = system: MDA-MB-435 melanoma; conditions: 10 µM unless noted

Measured: growth

CCOc1ccc(C(O)CN(C)Cc2ccccc2)cc1Cl (stereo not drawn)
inactive: [1] 92.5% | [2] 104% | [3] 90.5% | [4] 96.1% | [5] 96% | [6] 92.9% | [7] 97.4% | [8] 102% | [9] 90.5% | [10] 103% | [11] 108% | [12] 95.7% | [13] 105% | [14] 103% | [15] 109% | [16] 106% | [17] 106%

C=CCN1C(=O)C(CC)(CCC(C)C)C(=O)NC1=S (stereo not drawn)
inactive: [1] 99.8% | [2] 96.1% | [3] 107% | [4] 88.7% | [5] 107% | [6] 96.8% | [18] 100% | [7] 97.3% | [8] 117% | [9] 112% | [10] 101% | [11] 86.3% | [12] 103% | [19] 112% | [14] 106% | [15] 100% | [16] 108% | [17] 106% | [20] 101%

CNC(=O)Oc1ccccc1
inactive: [1] 109% | [2] 105% | [3] 112% | [5] 99.3% | [18] 97% | [7] 108% | [8] 118% | [9] 120% | [10] 120% | [11] 111% | [12] 99% | [13] 110% | [19] 101% | [14] 88.7% | [15] 108% | [16] 116% | [17] 105%

Cc1cc(NC(=O)NCCOc2ccc(N3C(N)=NC(N)=NC3(C)C)cc2Cl)ccc1S(=O)(=O)F
inactive: [1] 13% | [2] 53.3% | [3] 53.8% | [5] 32.1% | [6] 71.5% | [18] 51.5% | [7] 10.7% | [8] 51.4% | [9] 79.1% | [10] 18.1% | [11] 18.6% | [12] 34.8% | [13] 25.3% | [19] 26.6% | [14] 71.5% | [15] 55.4% | [16] 32.5% | [17] 52.1% | [20] 18.8%

Cc1ccc2oc(=O)c3c(c2c1)OC(N)=C(C#N)C3c1ccco1 (stereo not drawn)
inactive: [2] 99% | [4] 98% | [5] 99.8% | [6] 96.2% | [18] 96.9% | [7] 109% | [8] 112% | [9] 105% | [10] 113% | [11] 96.4% | [12] 107% | [13] 101% | [19] 102% | [14] 114% | [16] 104% | [17] 98.8% | [20] 105%

C[CH2][Pb]([CH2]C)([CH2]C)[O]C(=O)COC
inactive: [2] 10.6%
active: [1] 0.215% | [3] -8.73% | [4] -58.5% | [5] 9.74% | [6] -4.45% | [7] -12.1% | [8] -38.7% | [9] -3.55% | [10] -50% | [13] 3.57% | [19] -4.48% | [14] 9.63% | [15] -3.94% | [16] -13% | [17] -18.8% | [20] -12.3%

CC1(C)CC(=O)CC(C)(C)N1N=O
inactive: [1] 111% | [2] 130% | [3] 136% | [4] 111% | [5] 102% | [6] 78.7% | [7] 118% | [9] 106% | [10] 77.4% | [12] 109% | [13] 102% | [19] 104% | [14] 113% | [15] 105% | [16] 122%

O=C(O)C1[O][Sb][O]C1C(=O)O (stereo not drawn)
inactive: [1] 89.1% | [2] 86.8% | [3] 116% | [4] 123% | [5] 94.5% | [6] 94.8% | [18] 110% | [7] 102% | [8] 96.5% | [9] 116% | [10] 91.1% | [12] 70% | [13] 101% | [19] 120% | [14] 99.2% | [15] 102% | [16] 81.8% | [17] 84.6% | [20] 105%

CC1(C)N=C(N)N=C(N)N1c1ccc(CNC(=O)Nc2ccc(S(=O)(=O)F)c(Cl)c2)c(Cl)c1
inactive: [1] 16.4% | [2] 54.5% | [3] 50.6% | [5] 29.4% | [6] 69.2% | [7] 11.3% | [8] 49.7% | [9] 61.3% | [10] 21.8% | [11] 17.5% | [12] 34.6% | [13] 25.4% | [19] 26.4% | [14] 68.8% | [15] 42.9% | [16] 30.6% | [17] 48.6% | [20] 13.5%
